Compound activity from PubChem BioAssay.
MLLE-PAM2 inh: blocks PAM2 peptide binding to the PABP1 MLLE domain; P11940; inhibition, % at 20 µM; GST-MLLE / FITC-PAM2 fluorescence polarization; hit rate 0.36% among 360,000; AID 588489; in the data active = inhibition above about 35%, passing the limit was not always enough;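 note: plate controls were DMSO wells with GST-MLLE for no effect and wells lacking GST-MLLE protein for full effect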
PABP FP inh: blocks human PABP binding to poly(A) RNA; hit rate 1% among 290,000; fluorescence polarization; inhibition, % at 35 µM;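 note: calls also rest on retests at 20 µM and on dose response follow-up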
PERK inh: human PERK inhibition, primary cell-based screen | CHO PERK-DD fusion, SEAP luminescence translation reporter | inhibition, % at 5.6 µM | hit rate 0.17% among 220,000 | Q9NZJ5;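 active = inhibition above the mean inhibition of all tested compounds plus 3 SD, set separately per screening campaign, cut at about 2.9% in these data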;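 note: PERK kinase domain activated by AP20187 dimerizer at 100 nM; 0% = DMSO with dimerizer and 100% = rapamycin at 8.4 µM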
eIF4E 4G PPI: eIF4E/eIF4G interaction inhibition in translation initiation | TR-FRET eIF4E-eIF4GI(517-606) binding, 2 h | inhibition, % at 21.7 µM | hit rate 0.37% among 220,000 | AID 782;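 active = inhibition above about 30%, limit read from the data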;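 note: 0% = full FRET control wells and 100% = background wells lacking eIF4GI fragment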
eIF4H FP inh: inhibitors of RNA binding by human eIF4H; Q15056; eIF4H fluorescence polarization binding assay; inhibition, % at 35 µM; hit rate 0.94% among 290,000;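 note: calls also rest on retests at 20 µM and on dose response follow-up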
* = called active by the depositor; ? = inconclusive; nt = not tested or not shown; + = active, no number; [ ] = dose if it differs, or a comment. The list is not random: actives were taken first. Their share in the collection is about 1.6%. Unless noted, the rule behind the calls is not given here.

SMILES | MLLE-PAM2 inh | PABP FP inh | PERK inh | eIF4E 4G PPI | eIF4H FP inh
CC(=NOC(=O)c1ccc(F)cc1)c1nccs1 | 6 | nt | nt | nt | nt
O=c1c2ccccc2[nH]c2ccc(O)cc12 | 26 | 68* | nt | nt | 92*
CC1(C)CCCN(C(=O)c2coc(=O)c(Br)c2)C1 | 6 | 57* | 0 | 25 | 89*
O=C(NCc1ccco1)c1cc2ccc(O)cc2oc1=O | -7 | 37* | 1 | nt | ?
O=C(c1ccc2c(c1)OCO2)C1CCCN(C(=O)c2cnn(Cc3ccccc3)c2)C1 (stereo not drawn) | 10 | 7 | 0 | -1 | 4
Cc1ccc(S(N)(=O)=O)cc1NC(=O)C1CC2CCC1C2 (stereo not drawn) | 3 | -1 | 3.0* | 3 | 6
Cc1cc(=O)n2[nH]c(-c3ccsc3-n3c(C)ccc3C)cc2n1 | -54 | 81* | 1 | 7 | 75*
COC(=O)c1ccc(C(=O)OC)c(NC(=O)CSCc2ccc(Cl)cc2)c1 | 0 | -4 | 1 | -11 | -12
C=CCNC(=S)N/N=C(\C)c1cccc(OC)c1 | 40* | -4 | 1 | 1 | -7
CNc1ccc(/C=C(\C#N)C(=O)Nc2ccccn2)cc1[N+](=O)[O-] | -58 | ? | nt | nt | ?
C/C(CC(=O)Nc1ccc([N+](=O)[O-])cc1)=N\NC(=O)c1ccccc1O | -14 | 31 | nt | nt | 82*
Cc1cc(C(=O)O)ccc1-n1c(C)cc(/C=C(/C#N)C(=O)Nc2ccccc2)c1C | 4 | 57* | 1 | 5 | 63*
CCC(=O)N1N=C(c2ccc(NS(=O)(=O)CC)cc2)CC1c1ccc(C)cc1 (stereo not drawn) | 10 | -7 | 0 | 2 | 5
Cc1ccc(S(=O)(=O)N2CCCC2)cc1[N+](=O)[O-] | 13 | -4 | 1 | -7 | -7
CN=c1scc(C)n1/N=C/c1ccc(O)c(O)c1O | 20 | 38 | -1 | -4 | 95
CC(C)N1CCN(Cc2ccc(Sc3nncn3C)o2)CC1CCO (stereo not drawn) | 5 | -4 | 0 | 94* | 12
Fc1ccc(NC(=S)N2CCCC(c3ccccc3)=N2)cc1 | -90 | + | -1 | -3 | 54*
O=C(CSc1ncn(-c2ccccc2)n1)Nc1nc2c(s1)CCCC2 | 19 | 31* | 0 | 0 | 74*
O=C(NC(NC(=S)Nc1c(Cl)cc(Cl)cc1Cl)C(Cl)(Cl)Cl)OCc1ccccc1 (stereo not drawn) | 39* | 2 | 0 | -1 | -13
COc1ccc(OC)c(N2Cc3cc(C)c(C)cc3C2)c1 | -22 | 118 | -1 | -2 | 105*
Nc1ccc(N)c(C(=O)O)c1 | 55 | nt | nt | 94* | nt
CCOC(=O)c1cnc2c(C)cccc2c1NCCCN1CCOCC1 | -9 | 10 | nt | nt | 5
CCOC(=O)c1c(N)sc2c1CCSC2 | -15 | 118* | -1 | -6 | 111*
CC(=O)NC(Cc1ccccc1)C(=O)OCC(=O)c1ccccc1 (stereo not drawn) | 16 | -2 | 1 | 1 | -2
Cc1ccc(C)c(N/N=C2\CCCNC2=O)c1 | 20 | 7 | 0 | 10 | 7
SMILES | MLLE-PAM2 inh | PABP FP inh | PERK inh | eIF4E 4G PPI | eIF4H FP inh
CCOC(=O)c1cnc(SC)nc1N1CCCC1 | 3 | -5 | 1 | -1 | 5
Nc1cccnc1Sc1ccc(Cl)cc1 | -3 | 5 | -1 | -3 | -3
NS(=O)(=O)c1ccc(-c2ccc(/C=C3\C(=O)Nc4ccccc43)o2)cc1 | nt | 4 | nt | nt | 5
CC(=O)c1ccc(S(=O)(=O)N2Cc3ccccc3CC2C(=O)O)cc1 (stereo not drawn) | 1 | 57* | -1 | 1 | 99*
C=CCn1c(O)c(N=NC(=S)Nc2ccccc2F)c2ccccc21 | 39* | -4 | 0 | -1 | 5
CC1=CC2=NC(=O)/C(=C/c3coc4ccc(Cl)cc4c3=O)C(=N)N2O1 | 190 | ? | 1 | 3 | ?
CS(=O)(=O)C1=NSC2=NC(=O)/C(=C\c3ccc(-c4ccccc4)o3)C(=N)N21 | nt | 0 | 1 | 5 | 54*
O=[N+]([O-])c1cccc(-c2ccc(/C=N/n3c(-c4ccccc4)n[nH]c3=S)o2)c1 | -78 | 0 | 1 | 75*[fluorescence artefact?] | -1
CC(=O)OC1=C(C#N)Cn2ccc3cccc1c32 | nt | 16 | 0 | 32* | 2
O=C1OC(c2cccs2)=N/C1=C\c1ccc(-c2ccccc2Cl)o1 | -98 | 9 | 0 | 0 | -12
CCCN1C(=O)/C(=c2\s/c(=C3\C=Cc4ccccc4N3CC)c(=O)n2-c2ccccc2)SC1=S | nt | -20 | 1 | 6 | 5
O=C(Nc1ccc(Oc2ccccc2)cc1)c1ccc(Cn2c(=O)[nH]c3ccsc3c2=O)cc1 | -3 | 8 | 1 | 0 | 17
COCc1cc(Sc2ccc(OC)cc2)nc(-c2ccccc2)n1 | -2 | 64 | 1 | -4 | +
N#Cc1c(-c2ccco2)cc(-c2ccc(F)cc2)nc1N | -63 | 76* | 2 | nt | 62*
Cc1ccc(C(=O)NC(=S)NNC(=O)c2ccc([N+](=O)[O-])cc2)cc1 | 24 | -6 | nt | nt | 9
CN1/C(=C\C=C(/C#N)C(=O)Nc2ccccc2F)C(C)(C)c2ccccc21 | -102 | 7.9* | 1 | 1 | 74
CSc1nsc(/C=C/Nc2ccc(F)cc2)c1C#N | -30 | 2.7* | 1 | 1 | 77*
O=C(O)c1cc(C(=O)O)cc(-c2ccc(/C=c3/sc4nc5ccccc5n4c3=O)o2)c1 | nt | 0 | 1 | 3 | 56*
O=C(Nc1cccc([N+](=O)[O-])c1)c1cc2ccccc2cc1O | -1 | 16* | -1 | -2 | 61*
O=C(NC(=S)NC1CCSC1=O)c1ccccc1 (stereo not drawn) | 26 | -3 | 1 | -4 | -6
COC(=O)C(C)N1C(=O)S/C(=C\c2cc(C)n(-c3ccccn3)c2C)C1=O (stereo not drawn) | -84 | 120 | -1 | 3 | 119
O=C(CCCN1C(=O)/C(=C/c2ccccc2Cl)SC1=S)NCCCN1CCOCC1 | 41* | -18 | nt | nt | -9
COCCn1c(C)cc(C(=O)COC(=O)c2cc3c(s2)CCC3)c1C | 5 | 77* | 1 | 1 | 91*
Cc1ccc(/C=C2\C(=O)Nc3ccccc32)o1 | 23 | 1.4* | 0 | 1 | 87*
CCOC(=O)c1c(N2CCCCC2)c2ccccc2[nH]c1=O | -3 | 4 | 0 | nt | -3
Cc1cc(O)c(NC(=O)c2cccc([N+](=O)[O-])c2)cc1C | 6 | -6 | 0 | -3 | -5
N#C/C(=C\c1cccc(O)c1)c1nc2ccccc2o1 | 5 | 0 | 1 | 2 | -2
O=C(O)C(O)c1ccccc1 (stereo not drawn) | -7 | 7 | 2 | 3 | -8
O=C(Nc1nnc(-c2ccccc2)o1)C1CCCCC1 | 9 | 15 | 2 | -6 | 0
COc1ccc(C(=O)C[n+]2ccc3ccccc3c2C)cc1 | 5 | 51* | -1 | -1 | 91*
